# PrP UTR inh = suppresses PrP 5' UTR mRNA reporter expression; cell-based PrP 5' UTR mRNA reporter, plate reader; inhibition, % (test concentration not listed); 340,000 compounds, 0.35% hits; in the data active means inhibition above about 52%
# FadD28 FP inh = inhibitors of Mycobacterium tuberculosis FadD28 bisubstrate binding; FadD28 bisubstrate probe binding, fluorescence polarization; AID 588549; 360,000 compounds, 0.22% hits; inhibition, % at 12.5 µM; in the data active means inhibition above about 8.5%, passing the limit was not always enough
# PrPC TRFRET = reduces human prion protein on the cell surface | 370,000 compounds, 0.43% hits | P04156 | cell surface PrPC, TR-FRET read-out | inhibition, % at 13.8 µM; in the data active means inhibition above about 24%
# BH1578 lux ind = quorum light induction in luxS cqsA deficient V. cholerae. V. cholerae BH1578 lux reporter, luminescence, 6 h. activation, % at 18.7 µM. 350,000 compounds, 0.16% hits. AID 588436; in the data active means activation mostly above about 9.7%, no sharp cut-off
# PriA SSB inh = blocks PriA binding to SSB C-terminal tail; AlphaScreen SSBct-PriA binding, biotinylated peptide; inhibition, % at 33 µM; 430,000 compounds, 0.6% hits; AID 1272365; in the data active means inhibition mostly above about 37%, no sharp cut-off; inactive means mostly below about 20%
# PrPC TRFRET cf = cell surface PrPC inhibition, TR-FRET confirmation; shares compounds with PrPC TRFRET; cell surface PrPC level; inhibition, % at 13.8 µM; 1,500 compounds, 65% hits; AID 743200; in the data active means inhibition above about 25%
# LD9 tox = kills or reduces viability of LD9 cells in PrPc counter-screen | AID 743201 | inhibition, % at 13.8 µM | shares compounds with PrPC TRFRET | 1,500 compounds, 29% hits | LD9 cells cytotoxicity, luminescence viability; in the data active means inhibition above about 9.5%
# Numbers stand for hits; 0 = inactive; - = no result shown; + = active, no number. Rows were chosen to be rich in hits. Some 1.4% of all compounds tested hit in one or more screens of this group.
SMILES,PrP UTR inh,FadD28 FP inh,PrPC TRFRET,BH1578 lux ind,PriA SSB inh,PrPC TRFRET cf,LD9 tox
Cc1ccc2cccc(NS(=O)(=O)c3ccccc3)c2n1,-,-,34.1,-,0,66.6,71.5
O=C(O)c1ccccc1SCc1csc(-c2ccccc2)n1,0,0,76,0,0,60,0
Cc1ccc(C(=O)c2cc([N+](=O)[O-])ccc2N2CCOCC2)cc1,0,0,0,0,0,-,-
CCSc1nnc2ccc(-c3ccc(C)cc3)nn12,0,0,42.3,0,0,0,0
O=C(COc1cccc2c1CCN(Cc1ccccc1)C2=O)N1CCCCC1,0,0,29,0,0,0,0
O=C(CCCn1nc(-c2cccs2)ccc1=O)NCc1ccccn1,-,-,-,-,0,-,-
O=C(c1c[nH]c(=O)c(Cl)c1)N1CCC[C@H](Cc2nc(-c3ccccc3F)no2)C1,-,-,-,-,0,-,-
CCCc1nn(-c2ccccc2)c2c1C(c1cc(OC)c(OC)c(OC)c1)C(C#N)C(=N)O2 (stereo unspecified),-,-,-,-,0,-,-
Cc1ccc(N=Nc2ccc3ccccc3c2O)cc1,0,0,0,0,0,-,-
NC(=S)N/N=C1\CC(n2nnn(-c3cccc(Cl)c3)c2=S)C2COC1O2 (stereo unspecified),0,0,28.4,0,-,42.4,0
N#CNC(=Nc1cccc(F)c1)SCc1ccccc1,0,0,31,0,0,0,0
C[C@H]1CCCC=C[C@@H]2C[C@H](O)C[C@H]2[C@H](O)/C=C/C(=O)O1,-,-,-,-,0,-,-
COc1ccc(-c2nn3c(-c4n[nH]c5c4CCC5)nnc3s2)cc1,-,-,0,-,-,-,-
COc1ccc(Cl)cc1C(=O)Nc1cccc(-c2ccc3nncn3n2)c1,0,0,82.6,0,0,87.6,0
CC(=O)NC(CSc1cc(C)nc2ccc(Br)cc12)C(=O)O (stereo unspecified),0,0,32,0,0,57,0
Cc1cc(C)c2sc(NNC(=O)c3ccc(S(=O)(=O)N4CCc5ccccc5C4)cc3)nc2c1,0,0,29,0,0,30,12
O=C(Nc1ccc(OC(F)(F)F)cc1)Nc1cccc([N+](=O)[O-])c1,0,0,25.6,0,0,42.9,41.5
NC(c1csc(Nc2ccc(C(=O)c3ccccc3)cc2)n1)C1CCCCC1 (stereo unspecified),-,0,38.4,0,-,41.1,0
Cc1ccccc1[N+](=O)[O-],0,0,0,0,0,-,-
Cc1ccc(S(=O)(=O)n2ccn(CC(=O)NCc3ccc4c(c3)OCO4)c2=O)cc1,-,-,-,-,0,-,-
Cc1cc(Br)c2nc3c(c(C(=O)O)c2c1)CCCCC3,0,0,117,0,0,132,0
CC(=NCc1cccnc1)c1c(O)n(-c2ccc(C)cc2)c(=O)[nH]c1=O,0,0,85.0,-,0,65.2,0
O=C(NCC(c1ccsc1)N1CCCCCC1)c1cccc2ccccc12 (stereo unspecified),-,-,-,-,0,-,-
COC(=O)c1sccc1NC(=O)C1CC=CCC1C(=O)O (stereo unspecified),0,0,96.6,0,0,91.6,0
COc1ccc(N2CCN(C(=O)Oc3ccc([N+](=O)[O-])cc3)CC2)cc1,-,-,0,-,-,-,-
SMILES,PrP UTR inh,FadD28 FP inh,PrPC TRFRET,BH1578 lux ind,PriA SSB inh,PrPC TRFRET cf,LD9 tox
CCOC(=O)CSc1nc(C2CC2)nc2ccccc12,0,0,25,0,0,43,0
CCc1nnc(NC(=O)CSc2sc3c(O)cc(=O)[nH]c3c2C#N)s1,0,0,0,0,0,-,-
O=S(=O)(C/C(=C/CO)S(=O)(=O)c1ccccc1)c1ccccc1,0,0,86.5,0,0,92.1,0
O=S(=O)(Cc1cc(F)ccc1F)NCCn1ccc(-c2ccsc2)n1,-,-,-,-,0,-,-
CCc1cccc2sc(N(CCN3CCOCC3)C(=O)c3cc(C)n(CC)n3)nc12,-,-,-,-,0,-,-
CC(=O)c1c(C)oc2ccc(N(C(=O)C3CCCCC3)S(=O)(=O)c3ccccc3)cc12,-,-,-,-,0,-,-
CC1C/C(=N/Nc2ccc([N+](=O)[O-])cc2[N+](=O)[O-])CC(C)(C)C1 (stereo unspecified),0,0,0,0,-,-,-
Cc1cccc(Nc2nc(NCc3ccco3)c3ccccc3n2)c1,0,0,30,0,0,31,29
O=C(Nc1nccs1)c1ccc(COc2ccccc2Br)o1,0,0,26.4,0,0,0,0
COc1cc(-c2ccc(SCC(=O)NCc3ccco3)nn2)cc(OC)c1OC,-,-,-,-,0,-,-
Cc1ccc(Cl)cc1NC(=O)N1CCCCC1,-,-,-,-,0,-,-
CN1C(=O)C(C(N)=NNC(=O)c2ccccc2)C2CC1(C)Oc1ccccc12 (stereo unspecified),-,-,-,-,0,-,-
Cc1ccc(NC(=O)CSc2ncnc3ccccc23)cc1S(=O)(=O)N1CCCCCC1,0,0,67.3,0,0,77.3,0
CCOc1ccc2nc(NC(=O)c3ccco3)sc2c1,0,0,31,0,0,39,14
COc1ccc(OC)c2[nH]c(=O)c(CCNC(C)=O)cc12,0,0,0,0,0,-,-
O=C(NN=Cc1ccc(O)cc1O)c1ccc(CN2C(=O)c3cccc4cccc2c34)cc1,-,-,-,-,0,-,-
CCC(C)(C)c1ccc(Oc2cccc(C(=O)O)c2)cc1,0,0,0,0,0,-,-
CC(Sc1cnc2ccccc2n1)C(=O)O (stereo unspecified),0,0,39.4,0,0,47.4,0
Cc1ccc(S(=O)(=O)c2cccc(S(=O)(=O)N3CCCC3)c2)cc1S(=O)(=O)N1CCCC1,0,0,34.3,0,0,29.9,0
Cc1nnc2c(SC(C)C)nc3ccccc3n12,0,0,33,0,0,47,0
O=S(=O)(NC[C@H]1CCCO1)C1CC1,-,-,-,-,0,-,-
CCN(CC)S(=O)(=O)c1ccc2c(c1)nc(CCC(=O)OCC(=O)Nc1cc(Cl)cc(Cl)c1)n2C,0,0,27.6,0,0,0,0
N/C(=N\OC(=O)COc1ccc2ccccc2c1Br)c1cccnc1,-,-,47.4,-,-,78.2,0
Cc1noc(-c2cn(CCNC(=O)c3ccco3)nn2)n1,-,-,-,-,0,-,-
CCc1nc2ccccc2c(C(=O)OCC(=O)Nc2cccc(S(=O)(=O)N3CCOCC3)c2)c1C,0,0,26,0,0,0,10
SMILES,PrP UTR inh,FadD28 FP inh,PrPC TRFRET,BH1578 lux ind,PriA SSB inh,PrPC TRFRET cf,LD9 tox
O=S(=O)(Nc1ccc(Nc2ccc(-n3cccn3)nn2)cc1)c1cccc(Br)c1,-,-,-,-,0,-,-
CCOC(=O)c1c(-c2ccc(OC)cc2)oc2ccc(OC(=O)N3CCOCC3)cc12,-,-,-,-,0,-,-
COc1cc(-c2nnc(-c3cccnc3)o2)cc(OC)c1OC,0,0,0,0,0,-,-
COc1ccc(-c2cc(NCCc3ccncc3)n3ncnc3n2)cc1,0,0,105.9,-,0,0,0
Cc1cc(C)c(-c2csc(NC(=O)/C=C/c3cccs3)n2)c(C)c1,0,0,45,0,0,41,0
CN(C)S(=O)(=O)c1ccc(C(=O)NCC(=O)NN=Cc2ccccc2Cl)cc1,-,-,-,-,0,-,-
Cc1oncc1C(=O)NC(c1cccnc1)C1CCOCC1 (stereo unspecified),-,-,-,-,0,-,-
COc1cc(C2NC(=O)NC(c3ccccc3)=C2C(C)=O)ccc1OCC#N (stereo unspecified),0,0,0,0,0,-,-
C=CCOc1ccc(C2NC(=S)NC(c3ccccc3)=C2C(C)=O)cc1OC (stereo unspecified),0,0,52,0,0,45,0
